# Data reported in PubChem BioAssay (NCATS).
# Results filed as inconclusive are left out. Entries that show only a call come without a potency. Active and inactive are the calls of the source. Unless noted, calls come from the whole dose curve; as a rule, active = well fitted curve in the direction sought with a large enough effect; inconclusive = small, poorly fitted or top-dose-only effect, or another doubt; inactive = no such curve, though single readings can be large; an effect the other way counts as inactive or inconclusive.
# Key:
# [1] = target: M-phase phosphoprotein 8 (Homo sapiens) (UniProt Q99549); assay: qHTS Validation Assay for Inhibitors for MPP8 Chromodomain Interactions with Methylated Histone Tails (AID 488949);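 note: AlphaScreen signal from MPP8 chromodomain bound to biotinylated H3K9me3 peptide; top concentration of the series differs between compounds; nearly all actives have a fitted effect of over 55% in size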
# Outline: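 MPP8 (50 nM) was preincubated with biotinylated H3(1-18)K9me3 peptide (50 nM) in PBS pH 7.4, 0.01% Tween-20 for 30 min at room temperature, then with compounds for 30 min; binding was detected by AlphaScreen.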
# [2] = Inducers of the Endoplasmic Reticulum Stress Response (ERSR) in human glioma: Validation (AID 504836)
# Outline: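 ERSR induction read as luciferase luminescence (Bright-Glo, 10 min at room temperature) in stably transfected human U87-MG glioma cells exposed to compounds for 16 h, using GRP78 as sensor.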
# [3] = qHTS for Inhibitors of the Functional Ribonucleoprotein Complex (vRNP) of Lassa (LASV) Arenavirus: LASV Primary Screen - GLuc reporter signal (AID 1347082; calls by dose curve; tested in HEK293 reporter line; note: nearly all actives have a fitted effect of over 60% in size)
# [4] = qHTS for Inhibitors of the Functional Ribonucleoprotein Complex (vRNP) of Lassa (LASV) Arenavirus: Viability assay - alamar blue signal for LASV Primary Screen (AID 1347083; calls by dose curve; tested in HEK293 reporter line; note: nearly all actives have a fitted effect of over 80% in size)
# [5] = qHTS for Inhibitors of the Functional Ribonucleoprotein Complex (vRNP) of Lymphocytic Choriomeningitis Arenaviruses (LCMV): Viability assay - alamar blue signal for LCMV Primary Screen (AID 1347085; calls by dose curve; tested in HEK293 reporter line; note: nearly all actives have a fitted effect of over 80% in size)
# [6] = target: Nucleoprotein (Lymphocytic choriomeningitis virus (strain Armstrong)) (UniProt P09992); assay: qHTS for Inhibitors of the Functional Ribonucleoprotein Complex (vRNP) of Lymphocytic Choriomeningitis Arenaviruses (LCMV): LCMV Primary Screen - GLuc reporter signal (AID 1347086; calls by dose curve; note: nearly all actives have a fitted effect of over 70% in size)
# Nucleoprotein (Lymphocytic choriomeningitis virus (strain Armstrong)), sequence (P09992 whole entry, looked up): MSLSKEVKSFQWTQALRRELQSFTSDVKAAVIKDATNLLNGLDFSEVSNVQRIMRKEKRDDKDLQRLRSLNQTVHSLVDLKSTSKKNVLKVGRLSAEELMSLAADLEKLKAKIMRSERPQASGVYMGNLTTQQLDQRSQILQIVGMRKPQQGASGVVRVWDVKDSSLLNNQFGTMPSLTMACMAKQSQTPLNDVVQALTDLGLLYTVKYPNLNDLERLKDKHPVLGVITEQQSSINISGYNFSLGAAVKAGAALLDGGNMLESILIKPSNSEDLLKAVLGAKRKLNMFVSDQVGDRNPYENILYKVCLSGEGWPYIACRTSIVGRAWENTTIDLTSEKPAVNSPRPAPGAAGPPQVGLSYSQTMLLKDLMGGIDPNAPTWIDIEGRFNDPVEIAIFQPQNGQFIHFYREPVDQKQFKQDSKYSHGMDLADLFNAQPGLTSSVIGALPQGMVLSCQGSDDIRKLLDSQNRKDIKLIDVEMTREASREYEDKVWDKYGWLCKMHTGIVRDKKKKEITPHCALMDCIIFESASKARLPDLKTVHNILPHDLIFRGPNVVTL
# [7] = target: Alpha-galactosidase (Coffea arabica) (UniProt Q42656); assay: Counterscreen for Glucocerebrosidase Inhibitors: qHTS Assay for Coffee Bean alpha-Galactosidase at pH 4.5 (AID 957)
# Alpha-galactosidase (Coffea arabica), sequence (Q42656 whole entry, looked up): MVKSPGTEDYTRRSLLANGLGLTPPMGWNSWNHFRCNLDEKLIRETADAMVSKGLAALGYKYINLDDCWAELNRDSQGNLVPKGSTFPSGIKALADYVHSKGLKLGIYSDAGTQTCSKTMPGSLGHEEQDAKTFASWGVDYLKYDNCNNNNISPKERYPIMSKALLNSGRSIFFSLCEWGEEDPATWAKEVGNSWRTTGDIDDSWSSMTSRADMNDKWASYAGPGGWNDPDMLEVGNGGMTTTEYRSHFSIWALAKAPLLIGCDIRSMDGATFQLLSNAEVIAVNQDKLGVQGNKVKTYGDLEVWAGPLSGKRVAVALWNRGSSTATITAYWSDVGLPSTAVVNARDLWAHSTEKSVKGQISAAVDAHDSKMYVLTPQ
# Outline: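 Green coffee bean enzyme (2 nM final) was incubated with compounds (0.7 nM to 77 uM) and 4-methylumbelliferyl alpha-D-galactopyranoside (80 uM final) in 50 mM citric acid, 0.005% Tween-20, pH 4.5, 20 min at room temperature; AC50 from Hill fits.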
# [8] = target: Alpha-galactosidase (Coffea arabica) (UniProt Q42656); assay: Counterscreen for Glucocerebrosidase Inhibitors: qHTS Assay for Coffee Bean alpha-Galactosidase at pH 5.9 (AID 998)
# Outline: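 Compounds were titrated from 0.7 nM to 77 uM against green coffee bean alpha-galactosidase (2 nM) using 80 uM fluorogenic 4-methylumbelliferyl substrate. After 20 min at room temperature, reactions were stopped at pH 10 and read by fluorescence.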
# [9] = Validation screen for inhibitors of Lassa infection (AID 463096; calls by dose curve)
# [10] = target: Flap endonuclease 1 (Homo sapiens) (UniProt P39748); assay: qHTS Validation Assay for the Inhibitors of Human Flap endonuclease 1 (FEN1) (AID 488816)
# Flap endonuclease 1 (Homo sapiens), sequence (P39748 whole entry, looked up): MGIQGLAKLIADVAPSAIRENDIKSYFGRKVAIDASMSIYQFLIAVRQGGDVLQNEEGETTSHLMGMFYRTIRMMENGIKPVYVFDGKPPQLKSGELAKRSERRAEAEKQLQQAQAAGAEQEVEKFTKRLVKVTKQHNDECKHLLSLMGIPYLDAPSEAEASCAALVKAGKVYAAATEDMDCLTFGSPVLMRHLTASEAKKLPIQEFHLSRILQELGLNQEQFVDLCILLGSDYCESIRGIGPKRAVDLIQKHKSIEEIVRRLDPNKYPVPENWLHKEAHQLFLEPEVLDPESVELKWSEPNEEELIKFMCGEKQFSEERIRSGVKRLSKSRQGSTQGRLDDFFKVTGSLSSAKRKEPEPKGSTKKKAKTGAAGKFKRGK
# Outline: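 Readings taken at 0 and 15 min after starting the reaction with 50 nM (final) substrate supplied the signal. Compounds had first sat with 10 nM FEN1 reagent for 15 min at room temperature. Values come from Hill-equation concentration-response fits.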
# [11] = target: Chromobox protein homolog 1 (Homo sapiens) (UniProt P83916); assay: qHTS Validation Assay for Inhibitors of HP1-beta Chromodomain Interactions with Methylated Histone Tails (AID 488953);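 note: loss of AlphaScreen luminescence from HP1-beta binding biotinylated H3K9me3 peptide; nearly all actives have a fitted effect of over 50% in size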
# Chromobox protein homolog 1 (Homo sapiens), sequence (P83916 whole entry, looked up): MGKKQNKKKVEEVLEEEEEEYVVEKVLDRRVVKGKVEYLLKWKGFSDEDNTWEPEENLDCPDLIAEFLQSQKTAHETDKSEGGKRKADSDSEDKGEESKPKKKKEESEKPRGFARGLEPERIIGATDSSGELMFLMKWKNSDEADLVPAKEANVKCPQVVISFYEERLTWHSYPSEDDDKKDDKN
# Outline: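 HP1-beta (50 nM) was preincubated 30 min at room temperature with biotinylated H3(1-18)K9me3 peptide (50 nM) in PBS pH 7.4, 0.01% Tween-20, then with compounds 30 min. AlphaScreen signal was read after streptavidin donor/nickel chelate acceptor beads (10 ug/mL final).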
# [12] = qHTS profiling of the MIPE4 collection as inhibitors of Plasmodium falciparum (DD2) proliferation (AID 743345; call rule not given here); conditions: P. falciparum Dd2 in erythrocytes, SYBR Green DNA, 72 h; at 28.5 µM (top of the series) unless noted
# Outline: (§1)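 Erythrocytes infected with P. falciparum (0.3% parasitemia, 2.5% hematocrit) incubated with compounds 72 h at 37 C, 5% CO2. Lysis with saponin/Triton buffer containing SYBR Green I, overnight at room temperature in the dark; DNA fluorescence (485/535 nm) normalised to 0.29 uM artemisinin and DMSO.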
# [13] = qHTS profiling of the MIPE4 collection as inhibitors of Plasmodium falciparum (DD2) proliferation (Rep 2) (AID 743346; call rule not given here); conditions: P. falciparum Dd2 in erythrocytes, SYBR Green DNA, 72 h; at 28.5 µM (top of the series) unless noted
# Outline: as §1
# [14] = target: Arylsulfatase A (Homo sapiens) (UniProt P15289); assay: qHTS screen for enhancers of Arylsulfatase A (ASA1): LOPAC Validation Assay (AID 720538); note: potency is the fitted concentration of half-maximal effect
# Arylsulfatase A (Homo sapiens), sequence (P15289 whole entry, looked up): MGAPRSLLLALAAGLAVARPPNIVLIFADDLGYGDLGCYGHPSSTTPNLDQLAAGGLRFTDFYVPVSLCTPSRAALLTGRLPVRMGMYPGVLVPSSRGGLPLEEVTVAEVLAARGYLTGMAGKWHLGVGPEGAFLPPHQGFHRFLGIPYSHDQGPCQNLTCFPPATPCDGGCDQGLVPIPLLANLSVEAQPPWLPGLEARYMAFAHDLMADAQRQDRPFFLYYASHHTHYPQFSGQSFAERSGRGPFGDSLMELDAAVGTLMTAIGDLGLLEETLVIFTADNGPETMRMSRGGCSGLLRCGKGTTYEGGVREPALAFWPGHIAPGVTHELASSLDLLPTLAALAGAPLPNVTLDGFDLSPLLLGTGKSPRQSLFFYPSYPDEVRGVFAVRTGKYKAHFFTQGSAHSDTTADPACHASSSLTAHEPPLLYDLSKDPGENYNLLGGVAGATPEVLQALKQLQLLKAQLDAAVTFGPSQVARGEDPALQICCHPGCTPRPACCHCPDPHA
# Outline: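 SV40-transformed skin fibroblasts from an MLD patient (ASA-I179S) were treated with compounds for 48h at 37 degree C, then lysed with 0.5mM pNCS final substrate for 14h at room temperature; NaOH stop, fluorescence read (Ex=525 nm; Em=598 nm).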
# [15] = target: Ubiquitin carboxyl-terminal hydrolase 2 (Homo sapiens) (UniProt O75604); assay: qHTS Validation Assay for Inhibitors of Ubiquitin-specific Protease USP2a Using CHOP2 as the Reporter (AID 463106); note: potency is the fitted concentration of half-maximal effect
# Ubiquitin carboxyl-terminal hydrolase 2 (Homo sapiens), sequence (O75604 whole entry, looked up): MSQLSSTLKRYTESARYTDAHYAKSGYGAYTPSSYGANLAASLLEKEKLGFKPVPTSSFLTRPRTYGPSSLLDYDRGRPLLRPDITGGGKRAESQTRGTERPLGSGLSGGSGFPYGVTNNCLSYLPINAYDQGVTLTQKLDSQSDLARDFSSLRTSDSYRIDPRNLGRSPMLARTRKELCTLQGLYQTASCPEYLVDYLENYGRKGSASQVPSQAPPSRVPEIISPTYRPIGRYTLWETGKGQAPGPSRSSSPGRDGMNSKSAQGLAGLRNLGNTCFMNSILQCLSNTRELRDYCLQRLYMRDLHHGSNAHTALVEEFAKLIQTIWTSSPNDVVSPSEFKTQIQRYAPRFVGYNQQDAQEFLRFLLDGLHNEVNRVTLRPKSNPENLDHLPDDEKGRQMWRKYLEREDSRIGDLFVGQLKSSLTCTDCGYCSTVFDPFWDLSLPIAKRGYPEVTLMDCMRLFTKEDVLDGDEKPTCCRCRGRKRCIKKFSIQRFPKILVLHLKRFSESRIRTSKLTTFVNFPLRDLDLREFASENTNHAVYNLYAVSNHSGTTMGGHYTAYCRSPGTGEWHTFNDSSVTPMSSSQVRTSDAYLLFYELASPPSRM
# Outline: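 10nM USP2 core + cpd, 30min RT; add 25nM Ub-CHOP2/25nM substrate; 60min RT; FI 485/531nm. Buffer Tris pH 8.0, CaCl2, BME, CHAPS. Norm. to NEM = 100% inhibition; time-zero read flags fluorescent artifacts.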
# [16] = target: DNA polymerase III PolC-type (Bacillus subtilis (strain 168)) (UniProt P13267); assay: qHTS Validation Assay for the Inhibitors of DNA Replication in Gram-Positive Bacteria (AID 485295); note: potency is the fitted concentration of half-maximal effect
# DNA polymerase III PolC-type (Bacillus subtilis (strain 168)), sequence (P13267 whole entry, looked up): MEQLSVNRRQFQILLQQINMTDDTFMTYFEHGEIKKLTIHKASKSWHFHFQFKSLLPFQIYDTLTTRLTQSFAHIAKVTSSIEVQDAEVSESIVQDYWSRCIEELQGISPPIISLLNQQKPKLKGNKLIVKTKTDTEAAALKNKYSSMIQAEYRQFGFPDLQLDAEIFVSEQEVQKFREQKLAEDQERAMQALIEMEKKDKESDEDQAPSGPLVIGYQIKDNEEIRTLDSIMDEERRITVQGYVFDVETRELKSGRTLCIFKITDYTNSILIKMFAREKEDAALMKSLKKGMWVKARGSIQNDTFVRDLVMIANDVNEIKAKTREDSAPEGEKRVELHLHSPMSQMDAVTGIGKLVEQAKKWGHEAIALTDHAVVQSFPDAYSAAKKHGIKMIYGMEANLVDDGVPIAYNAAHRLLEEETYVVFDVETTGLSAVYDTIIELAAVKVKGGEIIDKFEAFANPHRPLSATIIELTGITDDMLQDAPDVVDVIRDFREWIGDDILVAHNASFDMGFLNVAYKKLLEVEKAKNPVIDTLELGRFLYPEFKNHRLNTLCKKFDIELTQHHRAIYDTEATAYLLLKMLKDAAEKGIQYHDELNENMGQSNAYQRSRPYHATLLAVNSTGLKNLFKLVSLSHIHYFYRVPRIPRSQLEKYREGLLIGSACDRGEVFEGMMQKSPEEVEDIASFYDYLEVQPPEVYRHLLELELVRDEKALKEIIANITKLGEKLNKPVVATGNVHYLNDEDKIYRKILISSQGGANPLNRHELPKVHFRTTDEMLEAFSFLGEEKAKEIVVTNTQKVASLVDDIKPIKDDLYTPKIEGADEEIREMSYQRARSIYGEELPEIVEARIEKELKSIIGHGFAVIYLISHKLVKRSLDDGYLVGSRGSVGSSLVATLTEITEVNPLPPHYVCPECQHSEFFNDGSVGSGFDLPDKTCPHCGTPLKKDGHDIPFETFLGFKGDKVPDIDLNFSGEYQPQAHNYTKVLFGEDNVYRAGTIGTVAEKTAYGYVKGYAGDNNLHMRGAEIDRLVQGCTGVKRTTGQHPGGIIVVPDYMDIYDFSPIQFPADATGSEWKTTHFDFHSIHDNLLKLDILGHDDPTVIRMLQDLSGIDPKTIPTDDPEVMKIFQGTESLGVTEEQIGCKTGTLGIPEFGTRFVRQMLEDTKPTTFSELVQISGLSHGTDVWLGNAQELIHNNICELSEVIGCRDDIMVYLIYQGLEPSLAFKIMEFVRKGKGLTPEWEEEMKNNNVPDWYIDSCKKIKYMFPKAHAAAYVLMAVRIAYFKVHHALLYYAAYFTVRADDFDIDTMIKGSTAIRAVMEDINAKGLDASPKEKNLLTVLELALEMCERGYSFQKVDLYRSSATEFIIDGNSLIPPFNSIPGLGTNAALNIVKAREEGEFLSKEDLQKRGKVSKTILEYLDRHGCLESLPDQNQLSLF
# Outline: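 Reconstituted B. subtilis holoenzyme (Pol III, beta clamp, SSB, primase) was preincubated with compound at room temperature, then given single-stranded circular M13Gori plus dNTPs and NTPs. EDTA-containing PicoGreen stopped the reaction, and dsDNA product was read by fluorescence.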
# [17] = target: Ubiquitin carboxyl-terminal hydrolase 1 (Homo sapiens) (UniProt O94782); assay: Inhibitors of USP1/UAF1: Pilot qHTS (AID 504865); note: potency is the fitted concentration of half-maximal effect; nearly all actives have a fitted effect of over 35% in size
# Ubiquitin carboxyl-terminal hydrolase 1 (Homo sapiens), sequence (O94782 whole entry, looked up): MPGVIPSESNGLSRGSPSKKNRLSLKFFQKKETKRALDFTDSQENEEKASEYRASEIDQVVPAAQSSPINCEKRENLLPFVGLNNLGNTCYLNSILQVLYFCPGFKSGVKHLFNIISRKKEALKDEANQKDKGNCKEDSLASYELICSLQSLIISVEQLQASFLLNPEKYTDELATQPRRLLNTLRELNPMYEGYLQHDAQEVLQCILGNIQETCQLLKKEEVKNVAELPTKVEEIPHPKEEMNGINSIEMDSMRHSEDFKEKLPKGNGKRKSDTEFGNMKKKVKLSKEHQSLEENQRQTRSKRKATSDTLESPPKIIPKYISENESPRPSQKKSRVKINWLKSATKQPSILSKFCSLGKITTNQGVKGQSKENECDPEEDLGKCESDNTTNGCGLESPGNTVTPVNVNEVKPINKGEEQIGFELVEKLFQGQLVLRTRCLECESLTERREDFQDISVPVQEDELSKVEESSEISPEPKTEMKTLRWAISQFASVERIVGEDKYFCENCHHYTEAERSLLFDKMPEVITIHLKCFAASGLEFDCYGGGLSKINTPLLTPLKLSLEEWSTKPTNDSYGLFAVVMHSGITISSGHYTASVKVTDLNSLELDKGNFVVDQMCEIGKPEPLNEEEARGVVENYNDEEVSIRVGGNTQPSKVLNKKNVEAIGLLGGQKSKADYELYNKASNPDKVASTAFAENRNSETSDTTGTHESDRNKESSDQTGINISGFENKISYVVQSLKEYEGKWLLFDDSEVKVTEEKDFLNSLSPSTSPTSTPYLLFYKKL
# Outline: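 USP1/UAF1 complex (1nM) preincubated with compound 15 min at room temperature, then Ub-Rho substrate (150nM final) added. Fluorescence read kinetically at 480/540 nm, 6 reads every 60 seconds. Buffer: 50mM HEPES pH 7.8, 0.5mM EDTA, 0.1 mg/ml BSA, 1mM TCEP, 0.01% Tween-20.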
# [18] = HTS Assay for Allosteric Antagonists of the Human D2 Dopamine Receptor: Hit Validation in HTRF (AID 624455);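 note: stable D1 dopamine receptor cell line scored for blocking the D1 response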
# Outline: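 Hits were examined in an HTRF assay using cells stably expressing the D1 dopamine receptor, scoring inhibition of the D1-mediated response. The preceding primary screen tracked calcium flux after an EC80 dopamine addition in force-coupled, inducible Hek293 Trex D2 cells.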
compound,measurement,setting,value
Nc1ncnc2c1ncn2[C@@H]1O[C@H](COP(=O)(O)CP(=O)(O)OP(=O)(O)O)[C@@H](O)[C@H]1O,Potency,[1],inactive
same,outcome,[2],inactive
same,Potency,[3],inactive
same,Potency,[4],inactive
same,Potency,[5],inactive
same,Potency,[6],inactive
NC1(C(=O)O)CCCCC1,outcome,[7],inactive
same,outcome,[8],inactive
same,Potency,[9],inactive
same,Potency,[3],inactive
same,Potency,[4],inactive
same,Potency,[5],inactive
same,Potency,[6],inactive
NS(=O)(=O)c1cccc2c1c([N+](=O)[O-])cc1nc(O)c(O)nc12,outcome,[7],inactive
same,outcome,[8],inactive
same,Potency,[9],inactive
same,Potency,[3],inactive
same,Potency,[4],inactive
same,Potency,[5],inactive
same,Potency,[6],inactive
CC(=O)SCC[N+](C)(C)C,outcome,[7],inactive
same,outcome,[8],inactive
same,Potency,[9],inactive
same,Potency,[3],inactive
same,Potency,[4],inactive
same,Potency,[5],inactive
same,Potency,[6],inactive
O=C(Nc1cccc(C(=O)Nc2ccc(S(=O)(=O)O)c3cc(S(=O)(=O)O)cc(S(=O)(=O)O)c23)c1)Nc1cccc(C(=O)Nc2ccc(S(=O)(=O)O)c3cc(S(=O)(=O)O)cc(S(=O)(=O)O)c23)c1,outcome,[7],inactive
same,outcome,[8],inactive
same,Potency,[9],inactive
same,Potency,[3],inactive
same,Potency,[4],inactive
same,Potency,[5],inactive
same,Potency,[6],inactive
O=c1ccc2c(OCCCCc3ccccc3)c3ccoc3cc2o1,outcome,[7],inactive
same,outcome,[8],inactive
same,Potency,[9],inactive
same,Potency,[3],inactive
same,Potency,[4],inactive
same,Potency,[5],inactive
same,Potency,[6],inactive
O=C(O)C1CCNCC1,outcome,[7],inactive
same,outcome,[8],inactive
same,Potency,[9],inactive
same,Potency,[3],inactive
same,Potency,[4],inactive
same,Potency,[5],inactive
same,Potency,[6],inactive
O=[N+]([O-])c1cccc2c(Br)[nH]nc12,outcome,[8],inactive
same,Potency,[9],inactive
same,outcome,[2],inactive
same,Potency,[3],inactive
same,Potency,[4],inactive
same,Potency,[5],inactive
same,Potency,[6],inactive
Nc1ncnc2c1c(I)cn2[C@@H]1C[C@H](N)[C@@H](O)[C@H]1O,outcome,[2],inactive
same,Potency,[3],inactive
same,Potency,[4],inactive
same,Potency,[5],inactive
same,Potency,[6],inactive
C[C@](Cc1ccc(O)c(O)c1)(NN)C(=O)O,outcome,[2],inactive
same,Potency,[3],inactive
same,Potency,[4],inactive
same,Potency,[5],inactive
same,Potency,[6],inactive
NC(=S)c1ccc[n+]([C@@H]2O[C@@H](COP(=O)([O-])OP(=O)(O)OC[C@H]3O[C@@H](n4cnc5c(N)ncnc54)[C@H](OP(=O)(O)O)[C@@H]3O)C(O)C2O)c1 (stereo not given in full),outcome,[2],inactive
same,Potency,[3],inactive
same,Potency,[4],inactive
same,Potency,[5],inactive
same,Potency,[6],inactive
Cn1cnc2c(NCc3ccccc3)nc(NCCO)nc21,outcome,[7],inactive
same,outcome,[8],inactive
same,Potency,[9],inactive
same,Potency,[3],inactive
same,Potency,[4],inactive
same,Potency,[5],inactive
same,Potency,[6],inactive
N#C/C(=C\c1ccc(O)c(O)c1)C(=O)NCCCc1ccccc1,outcome,[7],inactive
same,Potency,[9],inactive
same,Potency,[3],inactive
same,Potency,[4],inactive
same,Potency,[5],inactive
same,Potency,[6],inactive
N#C/C(=C\c1ccc(-c2cc(Cl)ccc2Cl)o1)C(=O)Nc1cccc2ncccc12,outcome,[2],inactive
same,Potency,[3],inactive
same,Potency,[4],inactive
same,Potency,[5],inactive
same,Potency,[6],inactive
CCCn1c(=O)c2[nH]c(C3CCCC3)nc2n(CCC)c1=O,outcome,[8],inactive
same,Potency,[9],inactive
same,outcome,[2],inactive
same,Potency,[3],inactive
same,Potency,[4],inactive
same,Potency,[5],inactive
same,Potency,[6],inactive
CC[C@H](NC(=O)c1c(C)c(-c2ccccc2)nc2ccccc12)c1ccccc1,outcome,[7],inactive
same,outcome,[8],inactive
same,Potency,[9],inactive
same,Potency,[3],inactive
same,Potency,[4],inactive
same,Potency,[5],inactive
same,Potency,[6],inactive
COc1cccc2c1[C@@H]1CN(CCCCn3c(=O)[nH]c4c(sc5ncc(-c6ccccc6)nc54)c3=O)C[C@@H]1CO2,outcome,[2],inactive
same,Potency,[3],inactive
same,Potency,[4],inactive
same,Potency,[5],inactive
same,Potency,[6],inactive
CN[C@H](CC(C)C)C(=O)N[C@H]1C(=O)N[C@@H](CC(N)=O)C(=O)N[C@@H]2C(=O)N[C@H]3C(=O)N[C@H](C(=O)N[C@H](C(=O)O)c4cc(O)cc(O)c4-c4cc3ccc4O)[C@H](O)c3ccc(c(Cl)c3)Oc3cc2cc(c3O[C@@H]2O[C@H](CO)[C@@H](O)[C@H](O)[C@@H]2O[C@H]2C[C@](C)(N)[C@H](O)[C@H](C)O2)Oc2ccc(cc2Cl)[C@H]1O,Potency,[10],inactive
same,Potency,[11],inactive
same,"parasite growth remaining, % of DMSO control (lower = more inhibition)",[12],104%
same,"parasite growth, % of control (lower = inhibition)",[13],150%
same,Potency,[3],inactive
same,Potency,[4],inactive
same,Potency,[5],inactive
same,Potency,[6],inactive
O=C(O)CC1CC(c2ccccc2)=NO1 (stereo not given),Potency,[10],inactive
same,outcome,[2],inactive
same,Potency,[14],inactive
same,Potency,[3],inactive
same,Potency,[4],inactive
same,Potency,[5],inactive
same,Potency,[6],inactive
Cc1nc2c(OCc3ccccc3)cccn2c1CC#N,outcome,[8],inactive
same,Potency,[9],inactive
same,outcome,[2],inactive
same,Potency,[3],inactive
same,Potency,[4],inactive
same,Potency,[5],inactive
same,Potency,[6],inactive
O=C(O)[C@@H]1C[C@@H](C(=O)O)N1,outcome,[7],inactive
same,outcome,[8],inactive
same,Potency,[9],inactive
same,Potency,[3],inactive
same,Potency,[4],inactive
same,Potency,[5],inactive
same,Potency,[6],inactive
N.N.N.N.N.N.N.N.N.N.N.N.N.N.O.O.[Ru+4].[Ru+5].[Ru+5],Potency,[15],14.7 µM (active)
same,Potency,[16],16.8 µM (active)
same,outcome,[2],inactive
same,Potency,[17],44.7 µM (active)
same,outcome,[18],inactive
same,Potency,[14],12 µM (active)
same,Potency,[3],inactive
same,Potency,[4],inactive
same,Potency,[5],inactive
same,Potency,[6],inactive
NCC(O)C1CCCCCCC1 (stereo not given),outcome,[2],inactive
same,Potency,[3],inactive
same,Potency,[4],inactive
same,Potency,[5],inactive
same,Potency,[6],inactive
CC(C)(C=O)Cc1cc(C(C)(C)C)c(O)c(C(C)(C)C)c1,outcome,[7],inactive
same,outcome,[8],inactive
same,Potency,[9],inactive
same,Potency,[3],inactive
same,Potency,[4],inactive
same,Potency,[5],inactive
same,Potency,[6],inactive
C#CCn1c(=O)c2c(ncn2C)n(C)c1=O,outcome,[8],inactive
same,Potency,[9],inactive
same,Potency,[3],inactive
same,Potency,[4],inactive
same,Potency,[5],inactive
same,Potency,[6],inactive
NCCNS(=O)(=O)c1cccc2c(Cl)cccc12,outcome,[8],inactive
same,Potency,[9],inactive
same,outcome,[2],inactive
same,Potency,[3],inactive
same,Potency,[4],inactive
same,Potency,[5],inactive
same,Potency,[6],inactive
O=c1[nH]c(=O)c2nc3ccccc3nc2[nH]1,outcome,[8],inactive
same,Potency,[9],inactive
same,outcome,[2],inactive
same,Potency,[3],inactive
same,Potency,[4],inactive
same,Potency,[5],inactive
same,Potency,[6],inactive
O=c1cc(-c2ccccc2F)[nH]c2cc3c(cc12)OCO3,outcome,[2],inactive
same,Potency,[3],inactive
same,Potency,[4],inactive
same,Potency,[5],inactive
same,Potency,[6],inactive
Oc1cc2c(cc1O)CN(C(=S)NCCc1ccc(Cl)cc1)CCC2,outcome,[8],inactive
same,Potency,[9],inactive
same,outcome,[2],inactive
same,Potency,[3],inactive
same,Potency,[4],inactive
same,Potency,[5],inactive
same,Potency,[6],inactive
